About 7,900 targets were measured; listed, in parts, are those with a hit and a random draw of the rest. About 0.6% of all pairs of compound and target were hits.
compound: C[C@H](C1=CC=C(C=C1)C(=O)NC2=C3C=CNC3=NC=C2)N; experiment: log2 fold change, soluble protein after heating vs DMSO (PISA); higher = thermal stabilisation; K562 cells, 10 uM, 30 min; active = over 0.2 and 3.5 SD of the protein, either way, in both replicates (recomputed)
In short: (§1)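 Thermal stability values are relative to control samples and come from duplicates. They are expressed as log2 fold changes. For measurement, K562 cells (2×10^6 cells/mL) received 10 μM compound for 30 min, and aliquots were heated for 3 min over 48°C-58°C, pooled, and extracted at 4°C in PBS with 0.5% NP-40. Soluble protein, the supernatant after 21,000xg for 90 min, was quantified by TMTpro 16plex LC-MS/MS with equalised channel sums.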

UniProt P11233, sequence (P11233 whole entry, looked up): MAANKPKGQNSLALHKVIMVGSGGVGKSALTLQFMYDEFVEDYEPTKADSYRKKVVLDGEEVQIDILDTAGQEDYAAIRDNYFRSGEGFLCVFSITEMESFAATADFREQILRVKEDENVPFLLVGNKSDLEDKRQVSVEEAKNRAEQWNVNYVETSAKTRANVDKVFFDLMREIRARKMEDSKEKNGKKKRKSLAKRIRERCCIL
UniProt Q9NX18, sequence (Q9NX18 whole entry, looked up): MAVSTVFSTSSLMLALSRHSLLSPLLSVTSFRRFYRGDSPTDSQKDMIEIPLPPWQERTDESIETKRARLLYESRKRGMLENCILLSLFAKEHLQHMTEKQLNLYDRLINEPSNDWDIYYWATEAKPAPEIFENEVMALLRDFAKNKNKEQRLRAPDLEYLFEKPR
UniProt O94885, sequence (O94885 whole entry, looked up): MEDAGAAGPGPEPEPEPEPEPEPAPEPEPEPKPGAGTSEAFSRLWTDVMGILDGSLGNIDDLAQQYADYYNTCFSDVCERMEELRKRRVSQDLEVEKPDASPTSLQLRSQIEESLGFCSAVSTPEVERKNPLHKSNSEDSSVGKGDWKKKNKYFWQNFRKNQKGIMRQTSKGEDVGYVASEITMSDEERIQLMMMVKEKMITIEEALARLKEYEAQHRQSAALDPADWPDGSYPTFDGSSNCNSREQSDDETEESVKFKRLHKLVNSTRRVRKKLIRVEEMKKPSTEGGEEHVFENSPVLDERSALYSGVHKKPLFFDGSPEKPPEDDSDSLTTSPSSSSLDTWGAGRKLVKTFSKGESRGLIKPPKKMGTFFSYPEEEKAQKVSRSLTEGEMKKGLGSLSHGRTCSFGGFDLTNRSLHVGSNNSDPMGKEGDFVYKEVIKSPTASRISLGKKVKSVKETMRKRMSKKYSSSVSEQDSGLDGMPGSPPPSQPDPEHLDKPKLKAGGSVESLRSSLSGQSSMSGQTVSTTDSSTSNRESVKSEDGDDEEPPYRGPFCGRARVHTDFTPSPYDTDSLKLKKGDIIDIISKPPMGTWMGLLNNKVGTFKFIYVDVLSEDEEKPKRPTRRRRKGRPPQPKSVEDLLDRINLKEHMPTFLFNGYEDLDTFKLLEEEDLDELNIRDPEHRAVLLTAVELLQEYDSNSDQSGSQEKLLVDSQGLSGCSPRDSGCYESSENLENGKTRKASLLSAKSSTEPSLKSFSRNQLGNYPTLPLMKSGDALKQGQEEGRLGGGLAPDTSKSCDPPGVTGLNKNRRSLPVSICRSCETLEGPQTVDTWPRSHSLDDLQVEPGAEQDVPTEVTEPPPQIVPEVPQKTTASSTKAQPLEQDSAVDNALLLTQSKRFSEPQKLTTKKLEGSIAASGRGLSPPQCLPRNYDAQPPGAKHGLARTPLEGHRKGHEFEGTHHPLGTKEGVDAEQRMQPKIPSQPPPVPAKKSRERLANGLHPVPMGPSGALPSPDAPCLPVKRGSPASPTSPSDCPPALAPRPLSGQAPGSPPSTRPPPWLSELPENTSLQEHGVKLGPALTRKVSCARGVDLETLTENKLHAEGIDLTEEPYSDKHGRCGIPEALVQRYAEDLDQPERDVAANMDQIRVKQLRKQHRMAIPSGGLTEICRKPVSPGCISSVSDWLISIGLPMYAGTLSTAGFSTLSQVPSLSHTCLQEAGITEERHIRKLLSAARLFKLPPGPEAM
UniProt Q14498, sequence (Q14498 whole entry, looked up): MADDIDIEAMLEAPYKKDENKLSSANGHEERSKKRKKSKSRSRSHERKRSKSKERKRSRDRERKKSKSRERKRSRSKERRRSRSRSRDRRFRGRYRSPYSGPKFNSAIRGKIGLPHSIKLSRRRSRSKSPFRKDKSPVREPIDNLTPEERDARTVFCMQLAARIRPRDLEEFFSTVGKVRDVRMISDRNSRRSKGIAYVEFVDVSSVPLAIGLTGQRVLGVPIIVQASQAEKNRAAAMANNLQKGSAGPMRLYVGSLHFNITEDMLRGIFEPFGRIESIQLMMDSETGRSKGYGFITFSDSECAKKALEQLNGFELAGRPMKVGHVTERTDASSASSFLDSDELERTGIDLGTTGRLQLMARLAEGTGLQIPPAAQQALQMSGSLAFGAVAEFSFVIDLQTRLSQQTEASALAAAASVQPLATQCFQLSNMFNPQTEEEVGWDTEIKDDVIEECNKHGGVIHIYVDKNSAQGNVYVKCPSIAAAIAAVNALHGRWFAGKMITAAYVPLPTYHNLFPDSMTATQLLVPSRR
UniProt Q14493, sequence (Q14493 whole entry, looked up): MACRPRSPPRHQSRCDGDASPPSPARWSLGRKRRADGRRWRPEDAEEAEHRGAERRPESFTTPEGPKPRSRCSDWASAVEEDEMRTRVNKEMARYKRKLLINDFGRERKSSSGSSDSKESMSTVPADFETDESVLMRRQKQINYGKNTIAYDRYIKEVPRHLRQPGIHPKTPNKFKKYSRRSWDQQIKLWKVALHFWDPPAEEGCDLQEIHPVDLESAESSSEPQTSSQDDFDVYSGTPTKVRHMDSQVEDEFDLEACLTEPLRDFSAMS
UniProt P49756, sequence (P49756 whole entry, looked up): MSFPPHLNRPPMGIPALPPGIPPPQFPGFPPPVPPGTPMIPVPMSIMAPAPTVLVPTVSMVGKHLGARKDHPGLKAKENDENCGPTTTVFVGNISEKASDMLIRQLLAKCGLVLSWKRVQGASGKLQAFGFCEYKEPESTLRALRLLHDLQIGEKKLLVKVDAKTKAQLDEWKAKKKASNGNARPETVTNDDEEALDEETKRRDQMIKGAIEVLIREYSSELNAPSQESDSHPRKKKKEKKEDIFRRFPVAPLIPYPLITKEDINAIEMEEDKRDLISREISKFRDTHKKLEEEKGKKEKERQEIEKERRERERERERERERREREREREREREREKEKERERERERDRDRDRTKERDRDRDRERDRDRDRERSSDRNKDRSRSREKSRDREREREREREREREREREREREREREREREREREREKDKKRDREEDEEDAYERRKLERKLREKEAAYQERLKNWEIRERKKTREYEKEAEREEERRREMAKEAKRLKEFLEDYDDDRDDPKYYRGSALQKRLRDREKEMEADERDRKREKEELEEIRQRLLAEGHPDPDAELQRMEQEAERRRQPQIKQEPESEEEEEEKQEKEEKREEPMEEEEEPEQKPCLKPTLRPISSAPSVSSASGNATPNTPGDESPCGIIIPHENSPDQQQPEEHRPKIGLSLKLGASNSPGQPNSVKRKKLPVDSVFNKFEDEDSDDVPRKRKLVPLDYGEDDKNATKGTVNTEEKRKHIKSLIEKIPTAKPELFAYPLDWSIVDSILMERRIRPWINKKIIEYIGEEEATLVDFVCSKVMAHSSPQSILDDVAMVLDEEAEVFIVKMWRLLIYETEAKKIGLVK
UniProt O43818, sequence (O43818 whole entry, looked up): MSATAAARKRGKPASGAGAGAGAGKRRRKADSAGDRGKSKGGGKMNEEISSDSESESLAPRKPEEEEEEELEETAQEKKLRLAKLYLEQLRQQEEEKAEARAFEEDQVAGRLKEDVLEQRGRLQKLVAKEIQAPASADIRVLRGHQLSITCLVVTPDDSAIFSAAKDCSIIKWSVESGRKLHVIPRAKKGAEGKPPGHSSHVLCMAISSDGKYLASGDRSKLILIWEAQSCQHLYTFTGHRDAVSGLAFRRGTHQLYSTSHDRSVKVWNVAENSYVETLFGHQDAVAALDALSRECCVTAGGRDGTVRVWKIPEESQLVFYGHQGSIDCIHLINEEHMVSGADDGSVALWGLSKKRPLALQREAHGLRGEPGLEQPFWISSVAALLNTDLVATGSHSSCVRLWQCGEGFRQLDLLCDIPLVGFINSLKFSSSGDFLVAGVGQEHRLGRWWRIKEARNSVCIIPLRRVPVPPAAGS
UniProt Q15436, sequence (Q15436 whole entry, looked up): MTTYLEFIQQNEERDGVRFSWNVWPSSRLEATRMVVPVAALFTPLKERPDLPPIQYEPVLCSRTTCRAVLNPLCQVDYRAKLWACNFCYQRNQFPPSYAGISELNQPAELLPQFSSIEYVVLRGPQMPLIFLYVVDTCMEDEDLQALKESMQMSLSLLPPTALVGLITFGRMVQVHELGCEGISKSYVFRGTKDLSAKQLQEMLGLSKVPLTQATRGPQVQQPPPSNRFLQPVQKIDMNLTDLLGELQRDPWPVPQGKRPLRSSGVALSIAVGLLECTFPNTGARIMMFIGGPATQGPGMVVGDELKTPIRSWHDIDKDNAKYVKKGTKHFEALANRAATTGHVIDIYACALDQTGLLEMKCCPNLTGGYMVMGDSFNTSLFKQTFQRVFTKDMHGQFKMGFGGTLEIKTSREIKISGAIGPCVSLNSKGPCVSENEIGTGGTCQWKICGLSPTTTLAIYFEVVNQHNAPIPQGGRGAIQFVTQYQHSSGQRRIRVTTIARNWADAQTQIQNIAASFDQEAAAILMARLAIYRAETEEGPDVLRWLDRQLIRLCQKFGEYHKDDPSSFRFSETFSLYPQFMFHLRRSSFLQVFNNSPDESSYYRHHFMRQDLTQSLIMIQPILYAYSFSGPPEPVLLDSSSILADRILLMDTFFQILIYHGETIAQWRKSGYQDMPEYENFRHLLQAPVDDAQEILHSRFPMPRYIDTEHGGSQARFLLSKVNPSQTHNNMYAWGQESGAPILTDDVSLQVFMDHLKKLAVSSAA
UniProt Q96I25, sequence (Q96I25 whole entry, looked up): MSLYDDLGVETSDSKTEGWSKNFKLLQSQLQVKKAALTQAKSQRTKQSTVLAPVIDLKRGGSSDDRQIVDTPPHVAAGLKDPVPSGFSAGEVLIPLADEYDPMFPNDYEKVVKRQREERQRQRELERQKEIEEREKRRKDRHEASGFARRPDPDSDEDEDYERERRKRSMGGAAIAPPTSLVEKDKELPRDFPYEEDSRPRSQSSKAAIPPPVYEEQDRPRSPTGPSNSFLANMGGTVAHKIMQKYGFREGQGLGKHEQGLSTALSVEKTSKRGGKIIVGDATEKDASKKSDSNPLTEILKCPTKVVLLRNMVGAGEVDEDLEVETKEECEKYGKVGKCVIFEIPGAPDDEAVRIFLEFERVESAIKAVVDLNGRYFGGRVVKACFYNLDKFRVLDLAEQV

log2 fold change, inactive:
SLBP (UniProt Q14493) 0.003, RDH10 (UniProt Q8IZV5) -0.011, SAFB2 (UniProt Q14151) 0.164, SEC23A (UniProt Q15436) -0.102, SCG3 (UniProt Q8WXD2) -0.109, RUFY1 (UniProt Q96T51) 0.075, SLC19A1 (UniProt P41440) -0.088, SFXN5 (UniProt Q8TD22) -0.137, RAC3 (UniProt P60763) -0.027, RPRD1B (UniProt Q9NQG5) -0.042, SDHC (UniProt Q99643) -0.045, RRAGC (UniProt Q9HB90) -0.027, RPS19 (UniProt P39019) 0.182, RHEB (UniProt Q15382) -0.041, RBM17 (UniProt Q96I25) 0.02, SIRT2 (UniProt Q8IXJ6) 0.072, RBM12 (UniProt Q9NTZ6) -0.109, SASH1 (UniProt O94885) -0.024, RPS20 isoform 2 (UniProt P60866) 0.174, RPP14 (UniProt O95059) -0.076, RBM25 (UniProt P49756) -0.01, RCOR1 (UniProt Q9UKL0) 0.071, RPS12 (UniProt P25398) 0.165, RAB9A (UniProt P51151) -0.044, REL (UniProt Q04864) 0.02, RAB5C isoform 2 (UniProt P51148) -0.092, RPS27A (UniProt P62979) 0.088, SKP1 (UniProt P63208) -0.19, RRP9 (UniProt O43818) 0.031, RALA (UniProt P11233) -0.097, SDHAF2 (UniProt Q9NX18) -0.111, RBM39 (UniProt Q14498) -0.01, RNPEP (UniProt Q9H4A4) -0.034

compound: C[C@H](Nc1ncnc2nc[nH]c12)c1cc2cccc(Cl)c2c(=O)n1-c1ccccc1 [duvelisib]; experiment: as above
In short: as §1

log2 fold change, inactive:
SLBP (UniProt Q14493) -0.128, RDH10 (UniProt Q8IZV5) 0.015, SAFB2 (UniProt Q14151) -0.155, SEC23A (UniProt Q15436) 0.017, SCG3 (UniProt Q8WXD2) 0, RUFY1 (UniProt Q96T51) -0.005, SLC19A1 (UniProt P41440) 0.135, SFXN5 (UniProt Q8TD22) -0.07, RAC3 (UniProt P60763) 0.145, RPRD1B (UniProt Q9NQG5) 0.078, SDHC (UniProt Q99643) 0.155, RRAGC (UniProt Q9HB90) 0.053, RPS19 (UniProt P39019) -0.11, RHEB (UniProt Q15382) 0.021, RBM17 (UniProt Q96I25) 0.031, SIRT2 (UniProt Q8IXJ6) -0.048, RBM12 (UniProt Q9NTZ6) 0.011, SASH1 (UniProt O94885) 0.032, RPS20 isoform 2 (UniProt P60866) -0.034, RPP14 (UniProt O95059) -0.019, RBM25 (UniProt P49756) 0.037, RCOR1 (UniProt Q9UKL0) 0.088, RPS12 (UniProt P25398) -0.061, RAB9A (UniProt P51151) 0.04, REL (UniProt Q04864) -0.034, RAB5C isoform 2 (UniProt P51148) 0.011, RPS27A (UniProt P62979) -0.218, SKP1 (UniProt P63208) -0.054, RRP9 (UniProt O43818) -0.029, RALA (UniProt P11233) -0.046, SDHAF2 (UniProt Q9NX18) 0.082, RBM39 (UniProt Q14498) -0.012, RNPEP (UniProt Q9H4A4) 0.039

compound: Cc1cc(Nc2cc(CN3CCOCC3)c3nc(C)c(Cc4ccc(Cl)cc4F)n3n2)n[nH]1 [gandotinib]; experiment: as above
In short: as §1

log2 fold change, inactive:
SLBP (UniProt Q14493) -0.022, RDH10 (UniProt Q8IZV5) -0.111, SAFB2 (UniProt Q14151) 0.184, SEC23A (UniProt Q15436) -0.109, SCG3 (UniProt Q8WXD2) -0.101, RUFY1 (UniProt Q96T51) -0.029, SLC19A1 (UniProt P41440) -0.107, SFXN5 (UniProt Q8TD22) -0.026, RAC3 (UniProt P60763) 0, RPRD1B (UniProt Q9NQG5) -0.227, SDHC (UniProt Q99643) -0.023, RRAGC (UniProt Q9HB90) 0, RPS19 (UniProt P39019) 0.201, RHEB (UniProt Q15382) -0.097, RBM17 (UniProt Q96I25) -0.031, SIRT2 (UniProt Q8IXJ6) 0.002, RBM12 (UniProt Q9NTZ6) -0.132, SASH1 (UniProt O94885) -0.028, RPS20 isoform 2 (UniProt P60866) 0.129, RPP14 (UniProt O95059) -0.119, RBM25 (UniProt P49756) -0.166, RCOR1 (UniProt Q9UKL0) -0.046, RPS12 (UniProt P25398) 0.124, RAB9A (UniProt P51151) 0, REL (UniProt Q04864) -0.321, RAB5C isoform 2 (UniProt P51148) -0.021, RPS27A (UniProt P62979) 0.347, SKP1 (UniProt P63208) -0.035, RRP9 (UniProt O43818) 0.056, RALA (UniProt P11233) -0.001, SDHAF2 (UniProt Q9NX18) 0.057, RBM39 (UniProt Q14498) -0.052, RNPEP (UniProt Q9H4A4) -0.053

Source: the supplement of paper PMC10849652
